Screening data from PubChem BioAssay.
D2 PAM-1: positively modulates the human D2 dopamine receptor allosterically; AID 485347; HEK293 T-REx D2, calcium flux, EC20 dopamine potentiation; P14416; 340,000 tested, 0.34% active; potentiation, % at 10 µM;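 active = potentiation over 3 SD above the plate norm, cut at about 30% in these data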
Target sequence (P14416 whole entry, looked up): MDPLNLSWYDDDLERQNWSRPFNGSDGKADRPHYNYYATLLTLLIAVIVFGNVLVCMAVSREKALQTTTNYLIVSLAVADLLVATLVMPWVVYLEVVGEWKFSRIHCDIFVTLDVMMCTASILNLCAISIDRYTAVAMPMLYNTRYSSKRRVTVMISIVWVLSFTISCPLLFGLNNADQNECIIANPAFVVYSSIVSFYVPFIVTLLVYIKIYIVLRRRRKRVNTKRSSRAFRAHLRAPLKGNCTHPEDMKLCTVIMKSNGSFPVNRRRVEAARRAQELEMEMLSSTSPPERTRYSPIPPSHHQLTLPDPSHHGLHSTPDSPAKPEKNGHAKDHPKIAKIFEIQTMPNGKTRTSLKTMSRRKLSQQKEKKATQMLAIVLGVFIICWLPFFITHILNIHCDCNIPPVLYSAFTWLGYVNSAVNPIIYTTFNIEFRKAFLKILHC
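Cells plated with tetracycline inducer and held overnight at 30 C; calcium dye loaded 30–90 min at room temperature; baseline taken, compound added and read 180 s; EC20 dopamine then added and read 180 s.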
D2 antagonist: D2 dopamine receptor (human) antagonism; P14416; HEK293 TREx D2 cells, calcium flux, dopamine EC80; inhibition, % at 10 µM; 340,000 tested, 2% active; AID 485344; in the data active = inhibition above about 30%; inactive = below that, where a call was filed
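Read-out: kinetic calcium fluorescence (1 cycle/s) in inducible HEK293 T-REx D2 cells after an EC80 dopamine addition that followed 180 s compound preincubation. Loss of the dopamine response indicates antagonism.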
D2 PAM-2: positive allosteric modulators of human D2 dopamine receptor. P14416. potentiation, % (test concentration not listed). DiscoveRx D2 beta-arrestin cells, luminescence, 90 min; 100% = 57 uM dopamine signal. 360,000 tested, 0.23% active; in the data active = potentiation above about 50%; inconclusive = mostly about 30% to 49%
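D2 cells co-treated with compound plus 50 nM dopamine (EC20) for 90 min at 37 deg C to detect potentiation. Beta-arrestin recruitment was read as enzyme-fragment luminescence after 1 h at ambient temperature. Full response was set by 57 uM dopamine.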
D2 ag-1: agonists of human D2 dopamine receptor; P14416; HEK293 T-REx D2 cells, calcium flux agonist mode; 340,000 tested, 0.53% active; activation, % at 2 µM;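 active = activation over 3 SD above normal in the single-dose calcium agonist read, cut at about 30% in these data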
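In this primary screen, compounds producing a positive calcium signal within 180 s of addition to tetracycline-induced, force-coupled HEK293 Trex D2 cells are flagged; cells are dye-loaded with a no-wash calcium kit beforehand.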
D2 ag-2: activates the human D2 dopamine receptor; P14416; DiscoveRx PathHunter D2 beta-arrestin, luminescence, 90 min; 100% = 57 uM dopamine signal; activation, % (concentration not given with the values); 360,000 tested, 0.084% active; in the data active = activation above about 40%; inconclusive = between about 15% and that limit
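DiscoveRx PathHunter D2 beta-arrestin cells (2,100/well) attached overnight, then compound-stimulated 90 min at 37 C in HBSS/10 mM HEPES/0.1% Tween-20 buffer; beta-galactosidase complementation read by luminescence after 1 h at ambient temperature. Dopamine 57 uM final (EC100) as control.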
Numbers stand for hits. In the library only some 2.4% were active in any assay of this set; here they are far more common.

COCCCn1c(C)cc(C(=O)COC(=O)CCc2nc3ccccc3c(=O)[nH]2)c1C was read as D2 PAM-1 inactive, D2 antagonist 31, D2 PAM-2 inactive, D2 ag-1 inactive and D2 ag-2 inactive.
Screening C=CCc1ccc(OCC(O)CN2CCC(Cc3ccccc3)CC2)c(OC)c1 (stereo not drawn) returned D2 PAM-1 inactive, D2 antagonist 41.2, D2 PAM-2 inactive, D2 ag-1 inactive and D2 ag-2 inactive.
COc1ccc(NC(=O)Cn2c(=O)n(CC3CCCO3)c(=O)c3ccccc32)cc1 (stereo not drawn) was read as D2 ag-1 inactive.
Screening CS(=O)(=O)c1nc(S(=O)(=O)c2ccc(Cl)cc2)c(NCc2ccccn2)s1 returned D2 PAM-1 30.0, D2 antagonist inactive, D2 PAM-2 inactive, D2 ag-1 inactive and D2 ag-2 inactive.
Screening Cc1cnc(C(=O)Nc2ccc(S(=O)(=O)N(C(C)C)C(C)C)cc2)cn1 returned D2 PAM-1 inactive, D2 antagonist inactive, D2 PAM-2 inactive, D2 ag-1 inactive and D2 ag-2 inactive.
For Cc1ccccc1CSCC(=O)NCCSc1ccccn1 the results were D2 PAM-1 inactive, D2 antagonist inactive, D2 PAM-2 inactive, D2 ag-1 inactive and D2 ag-2 inactive.
For O=C(CN1CCN(Cc2ccc(Cl)cc2)C1=O)NCCCN1CCN(c2ccc(F)cc2)CC1 the results were D2 PAM-1 inactive, D2 antagonist inactive, D2 PAM-2 inactive, D2 ag-1 inactive and D2 ag-2 inactive.
`CCc1ccc(NC(=O)COC(=O)c2nc3nc(C)cc(C)n3n2)cc1` gave D2 PAM-1 37, D2 antagonist 41, D2 PAM-2 inactive, D2 ag-1 inactive and D2 ag-2 inactive.
Screening COc1ccc(N2CC3=C(C2=O)C(c2ccc(Br)cc2)NC(=O)N3C)cc1 (stereo not drawn) returned D2 PAM-1 inactive and D2 ag-1 inactive.
`C=CCSc1nc(C)c(CC=C)c(=O)[nH]1` gave D2 PAM-1 34.9, D2 antagonist inactive, D2 PAM-2 inactive, D2 ag-1 inactive and D2 ag-2 inactive.
For CC(=O)NNC(=S)NCCc1ccccc1 the results were D2 PAM-1 inactive, D2 antagonist 49, D2 PAM-2 inactive, D2 ag-1 inactive and D2 ag-2 inactive.
Screening Cc1nn(-c2ccccc2)c(Cl)c1/C=N/Nc1nncc(=O)[nH]1 returned D2 PAM-1 inactive, D2 antagonist inactive, D2 PAM-2 inactive, D2 ag-1 inactive and D2 ag-2 inactive.
CCSc1nc2c([nH]c3ccccc32)c(=O)n1-c1cccc(OC)c1 was read as D2 PAM-1 inactive.
COc1ccc(NC(=O)CSc2nc(O)cc(=O)n2-c2ccc(OC)cc2)cc1 was read as D2 PAM-1 40, D2 antagonist inactive, D2 PAM-2 inactive, D2 ag-1 inactive and D2 ag-2 inactive.
`Cc1cc(NC(=O)c2cc(-c3ccco3)on2)nn1Cc1ccc(Cl)cc1` gave D2 PAM-1 inactive, D2 antagonist inactive, D2 PAM-2 inactive, D2 ag-1 32 and D2 ag-2 inactive.
For CCN(CCCNC(=O)c1cc2c(=O)n(C)c3ccccc3c2s1)Cc1ccccc1 the results were D2 ag-1 inactive.
O=C(NCCN1CCN(c2ccccc2)CC1)c1cccn2c(=O)c3ccccc3nc12 was read as D2 PAM-1 inactive, D2 antagonist inactive, D2 PAM-2 inactive, D2 ag-1 inactive and D2 ag-2 inactive.
Screening COc1ccc(Cl)cc1NC(=O)C(C)N1CCN(c2ccccn2)CC1 (stereo not drawn) returned D2 PAM-1 inactive, D2 antagonist inactive, D2 PAM-2 inactive, D2 ag-1 31 and D2 ag-2 inactive.
COc1ccc(N(CC(=O)Nc2cccc(N(C)S(C)(=O)=O)c2)S(=O)(=O)c2ccccc2)cc1Cl was read as D2 PAM-1 inactive, D2 antagonist inactive, D2 PAM-2 inactive, D2 ag-1 inactive and D2 ag-2 inactive.
`Cc1sc(-n2cccc2)c(C(C)NC(=O)Nc2ccccc2Cl)c1C` (stereo not drawn) gave D2 ag-1 inactive.
Cc1ccc2c(c1)c1c(c(=O)n(-c3ccccc3C)c(=O)n1CC(=O)NCc1ccccc1)n2C was read as D2 PAM-1 inactive and D2 ag-1 inactive.
COc1ccc(C2CC(c3cc(Br)ccc3F)n3nnnc3N2)cc1 (stereo not drawn) was read as D2 PAM-1 33.5, D2 antagonist inactive, D2 PAM-2 inactive, D2 ag-1 inactive and D2 ag-2 inactive.
Screening O=C(C1CC1)N1CCc2cc(Br)cc(S(=O)(=O)N3CCN(c4ccccn4)CC3)c21 returned D2 PAM-1 inactive, D2 antagonist 46, D2 PAM-2 inactive, D2 ag-1 inactive and D2 ag-2 inactive.
Screening CC(=O)CSc1nnc(-c2ccc(S(=O)(=O)N3CCCC3)cc2)n1C returned D2 PAM-1 inactive, D2 antagonist inactive, D2 PAM-2 inactive, D2 ag-1 inactive and D2 ag-2 inactive.
CCN(c1ccccc1)S(=O)(=O)c1cnc[nH]1 was read as D2 PAM-1 inactive, D2 antagonist 34, D2 PAM-2 inactive, D2 ag-1 inactive and D2 ag-2 inactive.
Screening CCN1CCN(c2nc(Nc3ccccc3F)nc(N)c2[N+](=O)[O-])CC1 returned D2 PAM-1 inactive, D2 antagonist 78, D2 PAM-2 inactive, D2 ag-1 inactive and D2 ag-2 inactive.
O=C(Nc1ccc2nc(SCCOc3ccccc3)sc2c1)c1ccc2c(c1)OCO2 was read as D2 PAM-1 inactive and D2 ag-1 inactive.
O=C(OCc1nnc(-c2ccc([N+](=O)[O-])cc2)o1)C1CCN(C(=O)c2ccc(F)cc2)CC1 was read as D2 PAM-1 inactive, D2 antagonist 34.7, D2 PAM-2 inactive, D2 ag-1 inactive and D2 ag-2 inactive.
For O=C1CSC(c2ccccc2)N1CC12CC3CC(CC(O)(C3)C1)C2 (stereo not drawn) the results were D2 PAM-1 inactive, D2 antagonist 37.5, D2 PAM-2 inactive, D2 ag-1 inactive and D2 ag-2 inactive.
`COC(=O)c1cc2occc2n1Cc1ccc(Cl)cc1` gave D2 PAM-1 inactive, D2 antagonist inactive, D2 PAM-2 inactive, D2 ag-1 inactive and D2 ag-2 inactive.
Screening O=c1nc2ccccc2c2n1CC(CN1CCN(C(c3ccccc3)c3ccccc3)CC1)N2 (stereo not drawn) returned D2 PAM-1 inactive, D2 antagonist 47, D2 PAM-2 inactive, D2 ag-1 inactive and D2 ag-2 inactive.
Cc1ccc(S(=O)(=O)Nc2ccc(O)c3cccnc23)cc1 was read as D2 PAM-1 31.1, D2 antagonist inactive, D2 PAM-2 inconclusive, D2 ag-1 inactive and D2 ag-2 inactive.
For COc1cccc(C(C(=O)NC2CCCC2)N(CCC(C)C)C(=O)CCC(=O)Nc2cc(C)on2)c1 (stereo not drawn) the results were D2 PAM-1 inactive, D2 antagonist inactive, D2 PAM-2 inactive, D2 ag-1 inactive and D2 ag-2 inactive.
For Cc1ccc(Nc2nnc(C)c(=O)[nH]2)cc1 the results were D2 PAM-1 inactive, D2 antagonist 43, D2 PAM-2 inactive, D2 ag-1 inactive and D2 ag-2 inactive.
Cn1c(SCC(=O)Nc2ccc3c(c2)OCCO3)nnc1-c1ccccn1 was read as D2 PAM-1 inactive, D2 antagonist inactive, D2 PAM-2 inactive, D2 ag-1 inactive and D2 ag-2 inactive.
